In the library only some 11% were active in any assay of this set; here they are far more common.
NS1 function inh = qHTS Assay for Inhibitors of Influenza NS1 Protein Function | 270,000 compounds, 0.4% hits | Potency, µM (titrated, usually from 46.1 µM) | AID 2326, 2010; calls by dose curve; note: actives are rising curves; nearly all actives have a fitted effect of over 50% in size
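Recovery from NS1-induced slow growth read by OD600 in budding yeast switched to galactose assay medium (pH 6.0, -URA) at 1:100 dilution. Compound 23 nl per well; the matching strain lacking NS1 serves as control.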
HCV inh = qHTS Assay for Inhibitors of Hepatitis C Virus (HCV). Potency, µM (series often up to 41.8 µM), usual class: inhibitors. Huh7.5.1 HCVcc-Cre infection, luciferase reporter, 44 h. AID 651820, 2012. 340,000 compounds, 3.4% hits
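HCVcc-Cre virus at an moi near 0.5 was added right after compound to cells cultured 4 h from seeding (1,000 cells/well). Luciferase activity was determined 44 h later, 15 min after substrate addition at RT.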
Pf growth 96h = Primary qHTS for delayed death inhibitors of the malarial parasite plastid, 96 hour incubation; 320,000 compounds, 6.9% hits; P. falciparum luciferase reporter growth, 96 h; Potency, µM (series often up to 28.7 µM), most hits filed as inhibitors
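Erythrocytes infected with luciferase-expressing P. falciparum were dispensed at 2% hematocrit and 0.05% parasitemia (final), then incubated with compounds 96 hours at 37 C in 5% CO2. Luminescence after detection reagent addition reported growth.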
VACV Venus inh = qHTS for Stage-Specific Inhibitors of Vaccinia Orthopoxvirus: Venus Reporter Primary qHTS; Potency, µM (series often up to 36.5 µM), usual class: inhibitors; Vaccinia virus Venus reporter expression, fluorescence; 330,000 compounds, 0.46% hits; calls by dose curve; tested in A549 cells; note: nearly all actives have a fitted effect of over 30% in size
Pf growth 48h = Primary qHTS for delayed death inhibitors of the malarial parasite plastid, 48 hour incubation. Potency, µM (series often up to 28.7 µM), hits mostly inhibitors. P. falciparum luciferase growth in erythrocytes, 48 h. AID 504832, 2011. 310,000 compounds, 5.9% hits
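In quantitative HTS format, infected erythrocytes bearing luciferase-reporter parasites were treated for a single generation at 37 C. Luminescence after adding detection reagent served as the growth measure.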
Vaccinia mCherry = qHTS for Stage-Specific Inhibitors of Vaccinia Orthopoxvirus: mCherry Reporter Primary qHTS; Vaccinia virus mCherry reporter infection, fluorescence; Potency, µM (doses to about 36.5 µM), hits mostly inhibitors; 310,000 compounds, 0.63% hits; AID 720579, 2013; calls by dose curve; tested in A549 cells; note: nearly all actives have a fitted effect of over 35% in size
Each line names hits and unclear results; the compound was inactive in the other large screens. Unless noted, calls come from the whole dose curve; as a rule, active = well fitted inhibition curve with a large enough effect; inconclusive = small, poorly fitted or top-dose-only effect, or another doubt; inactive = no such curve, though single readings can be large or run the other way.

CCOC(=O)c1c(NC(=O)CN2CCCCC2)sc2c1CCN(C(=O)OCC)C2	HCV inh 10µM, Pf growth 96h 5.22µM, Pf growth 48h 10.4µM, Vaccinia mCherry inconclusive
O=C(N/N=C/c1ccc2c(c1)OCO2)c1ccc(COc2cccc3cccnc23)cc1	HCV inh 12.6µM, Pf growth 96h inconclusive, Pf growth 48h inconclusive
CC[N+]12CCC(CC1)C(C(O)(c1ccccc1)c1ccccc1)C2 (stereo not given)	Pf growth 96h inconclusive, Pf growth 48h inconclusive (no result: VACV Venus inh, Vaccinia mCherry)
Cc1ccc(/C=C/C(=O)c2ccccc2)cc1	none (no result: HCV inh, VACV Venus inh, Pf growth 48h, Vaccinia mCherry)
O=C(CCC(=O)NNC(=S)Nc1ccccc1)NCc1ccccc1	Vaccinia mCherry inconclusive
Cc1ccc(C)c(S(=O)(=O)N2CCN(C(=O)c3cc(-c4cccs4)nn3-c3ccccc3)CC2)c1	HCV inh inconclusive, Pf growth 96h 13µM, Pf growth 48h 7.4µM (no result: NS1 function inh)
CCOc1cccc(CNCCO)c1OCc1ccc(Cl)cc1Cl	HCV inh inconclusive, Pf growth 96h inconclusive, VACV Venus inh inconclusive, Pf growth 48h inconclusive, Vaccinia mCherry inconclusive
Cc1ccc(C2Nc3ccccc3C(=O)N2CCCN2CCOCC2)cc1 (stereo not given)	none (no result: VACV Venus inh, Vaccinia mCherry)
O=c1cc(-c2ccccc2)nc(SCc2nc(-c3ccc(C(F)(F)F)cc3)no2)[nH]1	none (no result: NS1 function inh, HCV inh, Pf growth 96h, Pf growth 48h)
COc1cccc(CN2C(=O)C(C)N(C(=O)c3c(F)cccc3F)c3ccccc32)c1 (stereo not given)	HCV inh 10µM, Pf growth 96h 6.6µM, Pf growth 48h 9.3µM (no result: VACV Venus inh, Vaccinia mCherry)
CCCOC(=O)C1[C@H]2C(=O)N(CCCOC)C[C@]23C=C[C@H]1O3 (stereo not given in full)	none (no result: VACV Venus inh, Vaccinia mCherry)
CCOc1ccc2c(c1)C(=NNC(=O)c1ccncc1)c1cc(OCC)ccc1-2	Pf growth 96h 2.1µM, Pf growth 48h 9.3µM
Cc1ccc(CN(Cc2cccn2-c2nnc(N3CCCC3=O)s2)C(=O)Nc2ccccc2C(F)(F)F)cc1	none (no result: NS1 function inh, HCV inh, Pf growth 96h, Pf growth 48h)
COc1ccc(C(CC(=O)N2CCCC(C)C2)c2c(O)cc(OC)cc2OC)cc1 (stereo not given)	Pf growth 96h inconclusive, Pf growth 48h inconclusive
Cc1ccccc1NC(=O)C(C)OC(=O)C1CC(=O)N(Cc2ccco2)C1 (stereo not given)	Pf growth 48h inconclusive (no result: NS1 function inh, VACV Venus inh, Vaccinia mCherry)
O=C(CSc1nc2nn(-c3ccccc3)c(=O)c-2c2n1CCCCC2)c1ccc(OC(F)F)cc1	HCV inh 7.94µM (no result: NS1 function inh, Pf growth 96h, VACV Venus inh, Pf growth 48h, Vaccinia mCherry)
O=C(COc1ccccc1)Nc1cccc(S(=O)(=O)N2CCCC2)c1	Pf growth 96h inconclusive (no result: NS1 function inh)
CCOC(=O)c1c(NC(=O)COC)sc2c1CCCC2	HCV inh inconclusive (no result: Pf growth 96h, VACV Venus inh, Vaccinia mCherry)
CCOc1ccc(CCNC(=O)Nc2cccc(OC)c2)cc1OCC	HCV inh inconclusive, Pf growth 48h inconclusive (no result: VACV Venus inh, Vaccinia mCherry)
COC(C(=O)NC1CCCCCCC1)c1ccccc1 (stereo not given)	Pf growth 96h 3.3µM
CCCCNC(=O)c1cc2cccc([N+](=O)[O-])c2[nH]1	HCV inh inconclusive, Pf growth 96h inconclusive, Pf growth 48h 2.62µM
CC1CN(O)C2CCc3c(no[n+]3[O-])C12O (stereo not given)	none (no result: VACV Venus inh, Vaccinia mCherry)
CCSc1nc2nn(-c3ccccc3)c(=O)c-2c2n1CCCCC2	none (no result: Pf growth 96h, Vaccinia mCherry)
CC(=O)c1ccc(S(=O)(=O)N(C)C(C)CCc2ccco2)cc1 (stereo not given)	none (no result: VACV Venus inh, Vaccinia mCherry)
CCOC(=O)C(C#N)C(Cc1ccccc1)c1ccco1 (stereo not given)	none
CCN(C(=O)c1cc2c(s1)-c1ccccc1OC2)c1cc(OC)ccc1OC	HCV inh 12.6µM, Pf growth 96h 11.7µM, Pf growth 48h inconclusive
COc1ccc(CCNCC(O)c2ccccc2)cc1 (stereo not given)	Pf growth 96h inconclusive, Pf growth 48h 9.3µM (no result: NS1 function inh)
Cc1ccc(C)c(S(=O)(=O)Nc2ccc3c(c2)CCCN3C(=O)c2cccs2)c1	VACV Venus inh inconclusive (no result: NS1 function inh, HCV inh, Pf growth 96h, Pf growth 48h)
O=C(O)c1ccc(S(=O)(=O)N2CCSCC2)cc1	Pf growth 96h inconclusive
CCOc1ccc(N2C(=O)CC(N3CCN(c4ccc(Cl)cc4)CC3)C2=O)cc1 (stereo not given)	Pf growth 96h 3.3µM (no result: VACV Venus inh, Vaccinia mCherry)
c1ccc(Cn2nnnc2C(c2ccccc2)N2CCN(Cc3ccncc3)CC2)cc1 (stereo not given)	none (no result: NS1 function inh, HCV inh, Pf growth 96h, Pf growth 48h)
Cc1ccc(CC(=O)Nc2nc3ccccc3s2)cc1	none
CC(C)(C)CC(=O)Nc1ccc(S(=O)(=O)N2CCCC2)cc1	Pf growth 48h inconclusive
CCCCCCCCCCCCCCCC[N+](C)(C)CC	HCV inh inconclusive, Pf growth 96h 2.6µM, Pf growth 48h 3.3µM (no result: NS1 function inh)
COc1ccc(CCn2c(=N)c(S(=O)(=O)c3ccc(Cl)cc3)cc3c(=O)n4ccccc4nc32)cc1	Pf growth 96h 2.62µM, Pf growth 48h 4.65µM
CC(C)OC(=O)c1ccc(N2CCN(c3ccc(F)cc3)CC2)nc1	HCV inh inconclusive, Pf growth 96h inconclusive, Pf growth 48h inconclusive (no result: VACV Venus inh, Vaccinia mCherry)
Cc1cccc(NC(=O)c2nc[nH]c2C(=O)N[C@H](C)c2ccccc2)c1	HCV inh inconclusive, Pf growth 96h inconclusive, VACV Venus inh inconclusive, Pf growth 48h inconclusive, Vaccinia mCherry 28.2µM (no result: NS1 function inh)
CCOCCCN(C)C1CCN(C(=O)c2oc3ccccc3c2NC(=O)Cc2ccc([N+](=O)[O-])cc2)CC1	none
COC(=O)CCCC(=O)NC(C)c1cnn(-c2ccccc2C)c1C (stereo not given)	Pf growth 96h 13µM
COC(=O)c1ccc(NCc2cc(O)ccc2O)cc1O	HCV inh inconclusive (no result: NS1 function inh, Pf growth 96h, Pf growth 48h)
Cc1ccc(S(=O)(=O)c2cc3c(=O)n4ccccc4nc3n(CCc3ccccc3)c2=N)cc1	Pf growth 48h 2.08µM
COc1ccc(C(=O)/C=C/C(=O)N(Cc2ccc(F)cc2)C(C(=O)NC2CCCCC2)c2ccncc2)c(O)c1 (stereo not given)	HCV inh inconclusive, VACV Venus inh inconclusive, Pf growth 48h 5.22µM
COc1ccc(C(CCN2CCCC2)c2c(OC)cc(OC)c3c(-c4ccccc4)cc(=O)oc23)cc1 (stereo not given)	Pf growth 96h 12µM, VACV Venus inh inconclusive, Pf growth 48h 12µM

Screening data deposited in PubChem BioAssay by National Center for Advancing Translational Sciences (NCATS).
